Assay results as given in the supplement of paper PMC8253809.
Several values for one entry are separate records, joined by “and”; a condition that tells them apart may be missing. Equal entries are not always repeated.

Key:
Experiment in all cases: growth inhibition (% activity, log2 RLU normalised to DMSO / staurosporine); higher = more growth inhibition
Settings in all cases: 33 µM
[1] = test system: DIPGX29 (H3.3 K27M diffuse intrinsic pontine glioma line)
Summary of the method: (§1)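 For each approved drug, the growth-inhibition value is the replicate median of per-plate normalised CellTiter-Glo data. Luminescence was log2-transformed and expressed as % activity between solvent and positive control wells. Drugs were applied in triplicate at a single final concentration of about 33 μM for 7 days at 37 °C, 5% CO2 to pHGG cell lines and H9-derived neural stem cells.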

[2] = test system: DIPGX37 (H3.3 K27M diffuse intrinsic pontine glioma line)
Summary of the method: as §1

[3] = test system: DIPGX7 (H3.3 K27M diffuse intrinsic pontine glioma line)
Summary of the method: as §1

[4] = test system: DIPGX9 (diffuse intrinsic pontine glioma line)
Summary of the method: as §1

[5] = test system: HGGX39 (paediatric high-grade glioma line)
Summary of the method: as §1

[6] = test system: HGGX6 (H3.3 G34R paediatric high-grade glioma line)
Summary of the method: as §1

[7] = test system: HNSC
Summary of the method: as §1

[8] = test system: SUDIPGIV (diffuse intrinsic pontine glioma line)
Summary of the method: as §1

[9] = test system: SUDIPGVI (diffuse intrinsic pontine glioma line)
Summary of the method: as §1

[10] = test system: SUDIPGXIII (diffuse intrinsic pontine glioma line)
Summary of the method: as §1

SMILES	growth inhibition [1]	growth inhibition [2]	growth inhibition [3]	growth inhibition [4]	growth inhibition [5]	growth inhibition [6]	growth inhibition [7]	growth inhibition [8]	growth inhibition [9]	growth inhibition [10]
O=c1cc[nH]c(=O)[nH]1	0.309%	2.71%	0.41%	1.11%	0.158%	0.91%	-1.21%	0.441%	1.23%	-16.8%
CC1(C)[C@H](C(=O)O)N2C(=O)C[C@H]2S1(=O)=O	2.32% and -0.376%	-0.186% and 1.2%	3.29% and 0.579%	2.15% and 2.67%	4.9% and 2.16%	1.21% and -0.215%	11.1% and 0.73%	1.62% and -0.448%	2.58% and 1.67%	0.364% and -0.373%
NS(=O)(=O)c1cc2c(cc1Cl)NC(C(Cl)Cl)NS2(=O)=O (configuration not stated)	1.16%	4.01%	3.24%	5.41%	4.4%	5.05%	-0.78%	-3.21%	2.47%	0.0927%
Cc1c(Nc2ncccc2C(=O)O)cccc1C(F)(F)F	0.454%	2.84%	0.522%	1.64%	1.78%	3.08%	1.18%	-3.76%	2.1%	
Cc1onc(-c2ccccc2)c1-c1ccc(S(N)(=O)=O)cc1	0.8%	1.05%	0.883%	0.672%	3.67%	2.37%	-0.462%	-2.73%	2.54%	
CC(C)NCC(O)COc1cccc2ccccc12 (configuration not stated)	-0.19%	-0.496%	-0.508%	1.12%	0.98%	0.0936%	-3.29%	-1.1%	0.673%	
Cc1oncc1C(=O)Nc1ccc(C(F)(F)F)cc1	12%	9.13%	10.1%	22.6%	24.2%	9.78%	55.7%	28.2%	1.33%	2.78%
N=C(N)c1ccc(N=NNc2ccc(C(=N)N)cc2)cc1	-2.11%	-3.98%	-0.967%	-1.13%	7.13%	4.38%	-4.44%	15.4%	0.511%	
CCn1cc(C(=O)O)c(=O)c2ccc(C)nc21	-2.16%	-2.18%	-0.91%	0.0696%	-0.871%	0.278%	-2.82%	-0.499%	-1.38%	
COc1cc2c(cc1OC)CC(=O)N(CCCN(C)C[C@H]1Cc3cc(OC)c(OC)cc31)CC2	-0.791%	1.83%	1.52%	1.21%	2.26%	0.769%	7.75%	0.5%	1.04%	
O[C@@H]1CO[C@H]2[C@@H]1OC[C@@H]2O	-2.46%	0.0638%	-2.43%	-0.699%	0.692%	0.785%	-3.92%	-2.68%	-0.216%	
O=c1ccc2ccccc2o1	0.12%	0.196%	-0.587%	2.02%	1.94%	0.845%	-0.623%	-0.0159%	1.45%	
CCCc1nc(C)c2c(=O)nc(-c3cc(S(=O)(=O)N4CCN(CC)CC4)ccc3OCC)[nH]n12	-1.2%	-1.39%	-0.617%	0.618%	1.97%	2.02%	-2.13%	0.711%	0.112%	
N[C@@H]1CCCCN(c2c(F)cc3c(=O)c(C(=O)O)cn(C4CC4)c3c2Cl)C1	-3.25%	-0.479%	-2%	-1.55%	-1.72%	-3.25%	-0.931%	-3.46%	-2.21%	-0.978%
O=C(O)c1cccnc1Nc1cccc(C(F)(F)F)c1	-0.796%	3.58%	-0.0228%	0.51%	1.81%	2.52%	-1.26%	-3.93%	2.23%	
C#C[C@]1(O)CC[C@H]2[C@@H]3CCC4=CC(=O)CC[C@@H]4[C@H]3CC[C@@]21C	-0.22%	3.5%	1.4%	2.42%	4.07%	7.23%	6.68%	-0.735%	0.661%	
CC[C@H]1OC(=O)[C@H](C)[C@@H](O[C@H]2C[C@@](C)(OC)[C@@H](O)[C@H](C)O2)[C@H](C)[C@@H](O[C@@H]2O[C@H](C)C[C@H](N(C)C)[C@H]2O)[C@](C)(O)C[C@@H](C)/C(=N\OCOCCOC)[C@H](C)[C@@H](O)[C@]1(C)O	-1.55%	-0.523%	-0.0281%	1.56%	1.63%	0.659%	-0.847%	0.447%	-0.66%	
Nc1c2c(nc3ccccc13)CCCC2	-2.45%	1.21%	-2.4%	-0.673%	-0.0323%	-0.396%	-4.73%	1.29%	-2.15%	-0.353%
CC(/C=C1\SC(=S)N(CC(=O)O)C1=O)=C\c1ccccc1	-1.36%	-1.28%	-1.21%	0.579%	-0.83%	-0.392%	-2.25%	-1.67%	-1.06%	1.76%
CN(C)CCC=C1c2ccccc2CCc2ccccc21	0.114%	2.57%	1.28%	1.79%	5.11%	2.03%	0.41%	1.93%	2.05%	
CCCN1CCCC[C@H]1C(=O)Nc1c(C)cccc1C	-0.141%	1.83%	0.26%	0.846%	2.25%	1.44%	-0.32%	-1.01%	0.908%	
CCCCN1CCCCC1C(=O)Nc1c(C)cccc1C (configuration not stated)	-1.45%	-1.09%	-1.58%	0.909%	1.03%	0.943%	-1.77%	-2.22%	-1.08%	7.3%
CC(C)(C)C(=O)C(Oc1ccc(Cl)cc1)n1ccnc1 (configuration not stated)	0.826%	1.56%	3.93%	1.25%	5.9%	4.74%	5.37%	7.06%	2.6%	

SMILES	growth inhibition [1]	growth inhibition [2]	growth inhibition [3]	growth inhibition [4]	growth inhibition [5]	growth inhibition [6]	growth inhibition [7]	growth inhibition [8]	growth inhibition [9]	growth inhibition [10]
CC(C(=O)O)c1ccc(-c2ccccc2)c(F)c1 (configuration not stated)	0.779%	3.25%	1.53%	1.06%	2.57%	1.43%	0.919%	-4.24%	2.75%	-0.916%
CC(C)[C@H]1CC[C@H](C(=O)N[C@H](Cc2ccccc2)C(=O)O)CC1	-0.743%	0.294%	0.0113%	0.231%	1.32%	1.09%	-0.0956%	-1.21%	-0.179%	
C=C(c1ccc(C(=O)O)cc1)c1cc2c(cc1C)C(C)(C)CCC2(C)C	8.85%	-3.45%	11%	10.4%	12.4%	9.38%	14.6%	6.25%	9.87%	
CCCCCCCN(CC)CCCC(O)c1ccc(NS(C)(=O)=O)cc1 (configuration not stated)	-0.358%	0.859%	2.25%	1.97%	2.78%	0.985%	-2.1%	0.633%	1.61%	
CC1(C)S[C@@H]2[C@H](NC(=O)Cc3ccccc3)C(=O)N2[C@H]1C(=O)O	-0.211%	1.76%	0.712%	0.921%	2.76%	0.0221%	1.53%	0.754%	0.396%	
CC(=O)NC[C@H]1CN(c2ccc(N3CCOCC3)c(F)c2)C(=O)O1	0.341%	-2.02%	0.521%	1.07%	3.34%	1.89%	6.16%	4.69%	1.21%	1.55%
Oc1c(Br)cc(Br)c2cccnc12	-0.427%	0.213%	1.4%	1.88%	2.61%	1.93%	-0.441%	0.619%	2.93%	
CCCCCCCCCCCCCCCCCCCCCCO	0.193%	0.0924%	-0.407%	0.0399%	-0.179%	0.445%	1.03%	-1.18%	1.92%	1.68%
Cc1ncc([N+](=O)[O-])n1CC(C)O (configuration not stated)	-2.47%	-0.804%	-1.3%	0.505%	-1.86%	0.138%	-4.53%	-1.52%	-0.382%	
CC[C@H]1OC(=O)[C@H](C)[C@@H](O[C@H]2C[C@@](C)(OC)[C@@H](O)[C@H](C)O2)[C@H](C)[C@@H](O[C@@H]2O[C@H](C)C[C@H](N(C)C)[C@H]2O)[C@](C)(O)C[C@@H](C)[C@@H]2N[C@@H](COCCOC)O[C@H]([C@H]2C)[C@]1(C)O	-1.13%	-1.4%	-1.51%	-0.804%	-0.699%	-1.07%	-4.19%	-1.28%	-0.768%	
Cc1ccc(S(=O)(=O)NC(=O)NN2CCCCCC2)cc1	-1.75%	0.973%	-0.7%	-1.05%	0.24%	1.06%	-3.09%	-2.7%	-0.0433%	
COC(=O)C1=CO[C@@H](O[C@@H]2O[C@H](CO)[C@@H](O)[C@H](O)[C@H]2O)[C@@H]2C(CO)=CC[C@H]12	-1.79%	-0.171%	-2.08%	0.601%	0.266%	2.37%	-2.11%	-1.32%	-2.76%	
CCC(C)n1ncn(-c2ccc(N3CCN(c4ccc(OCC5COC(Cn6cncn6)(c6ccc(Cl)cc6Cl)O5)cc4)CC3)cc2)c1=O (configuration not stated)	-0.782%	1.27%	1.59%	1.24%	4.33%	1.37%	7.95%	1.44%	1.98%	
C[C@@H](O)[C@H]1C(=O)N2C(C(=O)OCOC(=O)C(C)(C)C)=C(SC3CN(C4=NCCS4)C3)[C@H](C)[C@H]12	-0.211%	2.3%	0.926%	0.809%	1.15%	0.471%	-0.363%	-0.736%	2.12%	
N#CC1(c2ccc(NC(=O)c3cccnc3NCc3ccncc3)cc2)CCCC1	1.93%	-3.69%	2.91%	3.39%	8.17%	4.45%	1.96%	7.08%	-1.37%	
Cc1c(O)c(=O)ccn1C	-0.259%	-0.497%	-0.173%	1.03%	0.26%	1.77%	-3.85%	-2.04%	0.573%	
COc1cc2c(cc1O)CC[C@@H]1[C@@H]2CC[C@]2(C)[C@@H](O)CC[C@@H]12	9.48%	1.66%	9.77%	16.5%	13.2%	11.7%	53.5%	20.7%	-1.23%	1.78%
c1cnc2cc3c(cc2n1)[C@@H]1CNC[C@H]3C1	1.18%	-2.8%	1.78%	0.684%	0.561%	1.15%	0.349%	-0.44%	-0.35%	-1.07%
O=C(O)c1cc(-c2ccccc2)nc2ccccc12	0.382%	2.97%	0.465%	2.04%	1.46%	1.01%	-0.619%	-1.08%	2.54%	0.975%
CN1CCN(CCCN2c3ccccc3Sc3ccc(Cl)cc32)CC1	4.66%	1.44%	9.7%	-0.83%	3.02%	1.39%	13.3%	-0.567%	-3.14%	-0.277%
CC(=O)Oc1ccccc1C(=O)Nc1ncc([N+](=O)[O-])s1	0.503%	4.15%	3.15%	1.52%	3.31%	1.98%	7.17%	3.07%	1.06%	63.6%
CC(C)Cn1cnc2c(N)nc3ccccc3c21	0.9%	3.11%	0.885%	0.567%	1.26%	2.84%	0.687%	0.0825%	3.61%	0.156%
